The text below walks through data of PubChem BioAssay AID1851 (National Center for Advancing Translational Sciences (NCATS), 2009).

The structures appear in SMILES notation. Several values for one entry are separate records, joined by “and”; a condition that tells them apart may be missing. Equal values may be shown once. The whole screen tested about 16,000 compounds, of which about 5,700 (36%) were called active. Another 24% or so got no clear call; they are omitted. Calls follow the shape of the dose curve; as a rule, active = well fitted curve in the direction sought with a large enough effect; inconclusive = small, poorly fitted or top-dose-only effect, or effect the other way; inactive = no such curve, though single readings can be large or run the other way. The list shows a part of the results. Peptide text beside a SMILES is read from it. * marks the point of attachment. PhAc = O=C(Cc1ccccc1)*; OBn = c1ccc(CO*)cc1

As usually defined, the AC50 is the midpoint of the concentration-response curve, whichever way the signal moves.
% is scaled to controls: 0 for no effect and ±100 for the full control effect.

For the assay, the target named is Cytochrome P450 1A2 (Homo sapiens) (UniProt P05177). The assay can be described thus: Cytochrome panel assay with activity outcomes. To be noted: recombinant CYP, pro-luciferin dealkylation, luminescence, p450-cyp1a2; series mostly up to 57.1 µM.
Cytochrome P450 1A2 (Homo sapiens), sequence (P05177 whole entry, looked up): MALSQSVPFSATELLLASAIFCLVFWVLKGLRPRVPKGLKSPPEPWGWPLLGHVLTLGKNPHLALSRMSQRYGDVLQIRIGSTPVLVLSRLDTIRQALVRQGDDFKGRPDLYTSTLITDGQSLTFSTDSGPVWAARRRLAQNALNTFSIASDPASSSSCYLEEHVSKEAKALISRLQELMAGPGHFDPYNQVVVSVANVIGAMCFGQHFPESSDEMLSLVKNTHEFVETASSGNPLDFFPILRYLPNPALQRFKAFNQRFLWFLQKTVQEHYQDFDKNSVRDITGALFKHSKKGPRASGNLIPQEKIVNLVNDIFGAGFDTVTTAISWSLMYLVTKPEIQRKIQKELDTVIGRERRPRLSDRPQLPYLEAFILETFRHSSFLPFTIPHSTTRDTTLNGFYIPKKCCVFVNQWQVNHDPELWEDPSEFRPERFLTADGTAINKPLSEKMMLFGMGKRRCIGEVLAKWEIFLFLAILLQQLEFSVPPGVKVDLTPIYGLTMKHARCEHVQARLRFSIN
For the molecule `Fc1ccc2nc(Nc3nc4c(s3)CCCC4)sc2c1`, the half-maximal activity concentration (AC50) was 1580 nM (active). Still for that read-out and setting: the value for `COc1cc2nc(N3CCN(C(=O)[C@@H]4CCCO4)CC3)nc(N)c2cc1OC` was “inactive”; that for `O=C(c1cccs1)N1CCN(C(=O)C(c2ccccc2)c2ccccc2)CC1` was “inactive”. Regarding `OC[C@@H]1O[C@@H](O)[C@H](N=Cc2ccc3c(c2)OCO3)[C@@H](O)[C@@H]1O`, the activity, negative = inhibition is -24.4% [at 2.29 µM] (inactive). Consider `CN(Cc1ccco1)c1ncnc2ccc(-c3cccnc3)cc12`, for which the AC50 is 316 nM (active). On the same count and under the same terms, the result for `Cc1noc(C)c1C(=O)N1CCC2(CCCN(C(c3ccccc3)c3ccccc3)C2)CC1` reads “inactive”; that for `CCN(CC)CCC(=O)Nc1ccc2c(c1)N(C(=O)CN(CC)CC)c1ccccc1CC2`, “inactive”. Still for that read-out and setting: the result for `COCC(=O)N1CCC2(CC1)CN(Cc1ccc(C#N)cc1)C2` reads “inactive”; that for `Cc1noc(C)c1-c1nccc(N2CCN(C)CC2)n1`, 2000 nM (active).

Consider `CC(=O)OC[C@H]1O[C@@H](O/N=C2/[C@H]3O[C@@H]3[C@@H](O)[C@H]3[C@H]2CCn2c(=O)n(-c4ccccc4)c(=O)n23)[C@H](OC(C)=O)[C@@H](OC(C)=O)[C@@H]1OC(C)=O`, for which the activity, negative = inhibition is 1.98% [at 11.4 µM] (inactive).

Regarding `S=C1SCN(C2CCCCCCCCCCC2)CN1C1CCCCCCCCCCC1`, the activity, negative = inhibition is -14.7% [at 2.29 µM] (inactive).

Regarding `CC1(C)CCCN(C(=O)N2c3ccccc3Sc3ccccc32)C1`, the AC50 entry is “inactive”. In the case of `CCC[C@@H]1C[C@@]1(CCC)C(NS(=O)(=O)c1cccc2cccnc12)c1ccc(Cl)cc1` (some centres not stated), the AC50 entry is “inactive”.

Turning to `CCCCCC(=O)N1CCCC(c2nc(-c3ccc(OC)cc3)no2)C1` (configuration not stated), the AC50 is 3160 nM (active). With `CC(=O)Nc1ccc(NC(=O)Cn2c(-c3ccc(F)cc3)cnc2SCC(=O)Nc2c(C)cccc2C)cc1`, the AC50 result was “inactive”. On the same count and under the same terms, the value for `O=C(Nc1cccc(F)c1)N1CC2(CCN(C(=O)c3cc(C(F)(F)F)cc(C(F)(F)F)c3)CC2)C1` was “inactive”; that for `O=C(Cn1cnc2ccccc2c1=O)NCCC(=O)Nc1ccc2c(c1)OCCO2` was “inactive”. In the case of `Clc1ccccc1-c1nc(-c2ccncc2)no1`, the AC50 was 79.4 nM (active). Still for that read-out and setting: the result for `Cc1cc(C(=O)Nc2ccc(N3CCOCC3)cc2)c2ccccc2n1` reads 10000 nM (active).

Consider `NCCSc1nc2ccccc2s1`, for which the AC50 is 316 nM (active). Still for that read-out and setting: the value for `COc1cccc(-c2nccc(NCc3cccc(C)c3)n2)c1` was 316 nM (active); that for `O=C(COc1ccc([N+](=O)[O-])cc1)NN=C1CCCC1` was 12600 nM (active). Still for that read-out and setting: the value for `Cc1c(NC(=O)CSc2nnc3c4ccccc4n(CCc4ccccc4)c3n2)c(=O)n(-c2ccccc2)n1C` was “inactive”; that for `NC(=O)C[C@H](NC(=O)Cc1ccc(O)cc1O)C(=O)O` was “inactive”; that for `C[C@@H](NCc1cc(Br)cc2[nH]c(=O)c(=O)[nH]c12)P(=O)(O)O` was “inactive”. Take `O=C(NCCC[N+]1=CC=N[C@H]1c1ccccc1)N1CCCc2nc(-c3ccc(Br)cc3)ccc21`: the activity, negative = inhibition was 7.37% [at 11.4 µM] (inactive). Consider `CC(=O)OCC(=O)[C@@]1(O)[C@H](C)C[C@@H]2[C@H]3CCC4=CC(=O)C=C[C@]4(C)[C@]3(F)[C@@H](O)C[C@@]21C`, for which the AC50 result was “inactive”. `C=CC[n+]1c(-c2ccc(C)cc2)csc1NNC(=O)Nc1ccccc1`: the AC50 was 10000 nM (active). For `CC(=O)Nc1ccc([N+](=O)[O-])cn1`, the AC50 was 17800 nM (active). Still for that read-out and setting: the value for `CS(=O)(=O)Nc1cccc(-c2nccc(Nc3ccc(F)cc3)n2)c1` was 126 nM (active); that for `CN(C(=O)CN(CCO)CC(=O)N(C)C(C)(C)Cc1ccccc1)C(C)(C)Cc1ccccc1` was “inactive”; that for `CC1(C)S[C@@H]2[C@H](NC(=O)[C@@H](NC(=O)N3CCNC3=O)c3ccccc3)C(=O)N2[C@H]1C(=O)O` was “inactive”. Turning to `N#Cc1ccccc1-c1ccc2ncnc(NC3CC3)c2c1`, the AC50 is 100 nM (active). Take `C=CCSc1nn2c(=O)c3ccccc3nc2s1`: the concentration at half-maximal activity (AC50) was 1000 nM (active). On the same count and under the same terms, the value for `O=C(COc1ccc(Br)cc1)N1CCC(c2ccccc2)C1` (configuration not stated) was 3160 nM (active); that for `O=c1cc(-c2ccccc2)oc2cc(O)c(O)c(O)c12` was 501 nM (active).

Take `O=C(Cc1ccc(Cl)cc1)Nc1cccc(-c2nnc(-c3ccco3)o2)c1`: the AC50 result was “inactive”.

As to `COc1ccc(C2Nc3ccccc3C(=O)N2Cc2ccco2)cc1COc1ccc([N+](=O)[O-])cc1` (configuration not stated), the AC50 result is “inactive”.

In the case of `CN1CCN(c2nc(-c3ccccc3)cc(C(F)(F)F)n2)CC1`, the AC50 was 1120 nM (active).

Turning to `Cc1cc(Cl)ccc1OCC(=O)Nc1nc(N)nc(N)n1`, the activity, negative = inhibition is 2.06% [at 2.29 µM] (inactive).

With `COCCNC(=O)CSc1nc2cc(OC)c(OC)cc2c(=O)n1Cc1ccco1`, the AC50 result was “inactive”. The same measure, in the same setting: the value for `N#Cc1cc(-c2ccc(Cl)cc2)cnc1Sc1ccc(F)cc1` was 112 nM (active). For the molecule `CN(C)c1ccc(-c2nccc(NCc3cccs3)n2)cc1`, the AC50 is 398 nM (active).

As for `O=C(O)CCc1ccc(-c2ccc(Cl)cc2)n1CCC(=O)O`, the AC50 entry was “inactive”. On to `COc1ccc([C@H]2Sc3ccccc3N(CCN(C)C)C(=O)[C@H]2OC(C)=O)cc1`, for which the AC50 entry is “inactive”. Consider `O=C(NC(=S)NNC(=O)c1cccs1)c1ccco1`, for which the AC50 entry was “inactive”.

Turning to `Cc1ccc(OC(=O)c2cccc(C(=O)Oc3ccc(C)cn3)n2)nc1`, the AC50 entry was “inactive”.

Turning to `CCCc1nnc(SCC(=O)N2CCCCC2)n1CCCOC`, the AC50 result was “inactive”.

For the molecule `COc1cccc(Nc2ncc3nc(CCc4ccccc4)c(=O)n(CCC#N)c3n2)c1`, the AC50 entry was “inactive”.

As for `CCCNC(=O)OC[C@@H]1O[C@H](CCO/N=C\c2ccc(C(=O)N3[C@H](c4ccc(C)cc4)[C@@H](C)CC[C@H]3C(=O)OC)cc2)C=C[C@@H]1Oc1ccc(OC)cc1`, the activity, negative = inhibition is -5.52% [at 11.4 µM] (inactive). Consider `COCn1c2ccccc2c2nnc(C(C)=O)nc21`, for which the activity, negative = inhibition is -3.08% [at 11.4 µM] (inactive) and -1.56% [at 11.4 µM] (inactive). Consider `COc1ccc(C(=O)n2c(SC)nc3cc4c(cc32)OCCO4)cc1`, for which the AC50 is 3160 nM (active).

For the molecule `CCCCn1nnnc1SCC(=O)N1CCCC1`, the AC50 entry is “inactive”. As for `CCOc1ccc(NC(=O)N2CCC(C(N)=O)(N3CCCCC3)CC2)cc1`, the AC50 entry is “inactive”. Same read-out and setting: the value for `Clc1ccccc1-c1nc(-n2ccnc2)c2ccccc2n1` was 158 nM (active); that for `CC(=O)NCCn1c(SCC(=O)NCc2ccco2)nc2ccccc2c1=O` was “inactive”; that for `CCCCCCCCCCn1c2c(c(=N)c3c1CCC3)CCC2` was 14100 nM (active). With `Cc1ccc(C(=O)NC(=S)NCC2CCCO2)cc1` (configuration not stated), the AC50 was 7080 nM (active). Same read-out and setting: the value for `CCCn1c2c(c(O)c(C(=O)NCc3ccccc3)c1=O)CCCC2` was 1260 nM (active); that for `CC(C)CN1CCC2(CC1)CCN(C(=O)c1cc(C(F)(F)F)cc(C(F)(F)F)c1)CC2` was “inactive”. Still for that read-out and setting: the value for `COc1cccc(OC)c1OCCCN1CCOCC1` was “inactive”; that for `S=C(Nc1ccccc1)Nc1ccccc1C#Cc1ccccc1` was 501 nM (active). As for `O=C(O)[C@H]1[C@H](C(=O)O)[C@H](C(=O)O)C[C@@H]1C(=O)O`, the activity, negative = inhibition is -9.47% [at 11.4 µM] (inactive). With `Cc1ncc([N+](=O)[O-])n1CCO`, the AC50 entry was “inactive”. As for `C=CCSc1nnc(-c2cc3c(-c4ccccc4)nn(C)c3s2)n1C`, the half-maximal activity concentration (AC50) is 282 nM (active). Consider `COc1ccc(NC(=O)C2CCN(C(=O)c3cccs3)CC2)c(OC)c1`, for which the AC50 entry was “inactive”.

Turning to `Cc1noc(C)c1-c1ccc2ncnc(N(C)C)c2c1`, the AC50 is 631 nM (active). On the same count and under the same terms, the result for `Cc1ccc(S(=O)(=O)N(C)c2cc(S(=O)(=O)N3CCC(C)CC3)c(C)cc2C)cc1` reads “inactive”; that for `CCc1ccc(N2CC(C)Cn3c2nc2c3c(=O)n(CCN3CCOCC3)c(=O)n2C)cc1` (configuration not stated), “inactive”.

As for `CC[C@H]1C2=C3C(CC[C@H]4C(OCc5ccc(F)cc5C(F)(F)F)OC[C@](C)([C@@H]34)N(C(=O)OC(C)(C)C)C2)C(COC(C)=O)C1COC(C)=O` (some centres not stated), the AC50 entry was “inactive”. For `Cc1ccc(C(N)=Nc2ccccc2)cc1`, the activity, negative = inhibition was -14.7% [at 11.4 µM] (inactive). Take `Cc1ccc(OCC(=O)NNC(=O)CCC(=O)NCc2ccccc2)cc1`: the AC50 result is “inactive”.

`CN(C)C(=O)CN(c1ccc2c(c1)OCO2)S(C)(=O)=O`: the AC50 entry is “inactive”. For the molecule `COc1cccc(C2C3=C(CC(C)(C)CC3=O)OC(N)=C2[N+](=O)[O-])c1` (configuration not stated), the AC50 entry is “inactive”. `COC(=O)c1cc(C#N)c(Oc2ccc(OC)cc2)nc1C`: the AC50 is 4470 nM (active). Take `Cc1ccc(/C=N/n2c(COc3ccccc3)n[nH]c2=S)s1`: the AC50 was 501 nM (active).

As for `Cc1ccc(-c2c3c(nc4sc(C(N)=O)c(N)c24)CCC3)cc1`, the AC50 was 3550 nM (active). The same measure, in the same setting: the value for `CCOc1ccc(-c2c[n+](=O)c3c(n2[O-])CCCC3)c(OCC)c1` was “inactive”. On to `Cn1c(N/N=C/c2c[nH]c3ccccc23)nc2ccccc21`, for which the AC50 was 1000 nM (active).

Take `O=C(CNC(=O)Cc1ccccc1)NCC(=O)OCc1ccccc1` (PhAc-Gly-Gly-OBn): the AC50 entry was “inactive”. Still for that read-out and setting: the value for `COc1ccc(NC(=O)CN2c3cccc4cccc(c34)S2(=O)=O)cc1` was 3160 nM (active); that for `COCC(=O)Nc1ccc(-c2cn3cccnc3n2)cc1` was 7080 nM (active).

With `Clc1cccc(N/N=C/c2ccc(N3CCOCC3)cc2)c1`, the AC50 is 2510 nM (active). The same measure, in the same setting: the result for `O=C1C(=O)N(Cc2ccc(Cl)c(Cl)c2)c2ccccc21` reads 12600 nM (active). Same read-out and setting: the result for `COc1ccc(C(=O)CN2C(=O)NC(C)(c3ccccc3)C2=O)cc1OC` (configuration not stated) reads “inactive”; that for `COc1ccc(-c2nc3cnc(OC)nc3n(C)c2=O)cc1`, 2510 nM (active). As to `CC[C@H](C(=O)c1cccs1)C(O)(C(F)(F)F)C(F)(F)F`, the activity, negative = inhibition was -17.5% [at 2.29 µM] (inactive). In the case of `Cc1cc(NC(=O)COc2ccc(Cl)cc2Cl)n(-c2ccccc2)n1`, the AC50 is 1780 nM (active). Consider `CC(C)(C)N(NC(=O)Nc1ccccc1)C(=O)c1ccccc1Cl`, for which the AC50 entry was “inactive”. With `CC(C)OCCCn1c(=S)[nH]c2ncccc2c1=O`, the AC50 is 2510 nM (active). On to `O=[N+]([O-])c1ccccc1/C=N/n1c(COc2ccccc2)n[nH]c1=S`, for which the AC50 was 2510 nM (active). Still for that read-out and setting: the value for `CCOC(=O)c1sc(=S)n(-c2cccc(C(F)(F)F)c2)c1SC` was 562 nM (active); that for `COc1ccc(C(=O)Nc2ccc(F)cc2F)cc1OC` was 14100 nM (active). Same read-out and setting: the result for `COc1cccc(-c2ccc3ncnc(NCc4cccnc4)c3c2)c1` reads 251 nM (active). In the case of `S=C(Nc1ccccc1)Nc1ccc(OCc2ccccc2)cc1`, the concentration at half-maximal activity (AC50) is 5620 nM (active).

Take `Nc1ncnc2c1nc(Sc1ccc(Cl)cc1)n2[C@@H]1O[C@H]2COP(=O)(O)O[C@@H]2[C@H]1O`: the AC50 result is “inactive”. As to `O=C1O[C@H](CN2CCOCC2)CN1/N=C\c1ccc([N+](=O)[O-])o1`, the AC50 entry is “inactive”.
